Test results reported in PubChem BioAssay (EPA / NIEHS).
“And” between values parts separate entries of the source, which are not always exact repeats. Equal values may be shown once. Records with an inconclusive call do not appear. The source made the active and inactive calls. The calls were made as follows, unless noted: active = hit-call score of the fitted dose curve at least 0.9, where 1 is the maximum; inactive = score below 0.9.

Columns and labels:
[1] = target: Bile acid receptor (Homo sapiens) (UniProt Q96RI1); assay: ATG_FXR_TRANS: Attagene TRANS-FACTORIAL HepG2 Assay for Farnesoid X Receptor (FXR) (AID 2282979; active = hit-call score of the fitted dose curve at least 0.9, where 1 is the maximum;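 also: hits raise reporter mRNA above DMSO so AC50 marks FXR activation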); details: HepG2 Attagene TRANS FXR-GAL4 reporter transcription
Sequence of Bile acid receptor (Homo sapiens) (Q96RI1 whole entry, looked up, the tested form may be a part): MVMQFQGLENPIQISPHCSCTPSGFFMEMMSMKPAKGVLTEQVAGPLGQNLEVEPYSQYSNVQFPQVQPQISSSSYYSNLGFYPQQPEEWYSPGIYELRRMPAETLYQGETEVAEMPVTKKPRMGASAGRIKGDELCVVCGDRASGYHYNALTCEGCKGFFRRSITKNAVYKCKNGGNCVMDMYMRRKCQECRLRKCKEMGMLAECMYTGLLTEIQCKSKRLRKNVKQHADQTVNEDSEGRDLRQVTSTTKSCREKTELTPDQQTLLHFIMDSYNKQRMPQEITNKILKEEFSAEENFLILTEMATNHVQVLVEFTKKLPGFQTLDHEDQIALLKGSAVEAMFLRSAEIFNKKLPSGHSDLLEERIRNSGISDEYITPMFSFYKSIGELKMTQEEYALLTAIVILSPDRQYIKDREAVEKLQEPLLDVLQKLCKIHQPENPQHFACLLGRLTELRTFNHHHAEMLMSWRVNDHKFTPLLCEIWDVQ
How it was run: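 Chimeric FXR-GAL4 activity in transiently transfected human HepG2 liver cells is scored as induction of reporter mRNA after 24 h of dosing. Detection uses RT-PCR with fluorescent labelling and capillary electrophoresis, with DMSO serving as baseline.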

[2] = target: Oxysterols receptor LXR-alpha (Homo sapiens) (UniProt Q13133); assay: ATG_LXRa_TRANS: Attagene TRANS-FACTORIAL HepG2 Assay for human Liver X Receptor alpha (LXRa) (AID 2282980; active = hit-call score of the fitted dose curve at least 0.9, where 1 is the maximum); details: HepG2 Attagene TRANS reporter, LXRa transactivation
Sequence of Oxysterols receptor LXR-alpha (Homo sapiens) (Q13133 whole entry, looked up): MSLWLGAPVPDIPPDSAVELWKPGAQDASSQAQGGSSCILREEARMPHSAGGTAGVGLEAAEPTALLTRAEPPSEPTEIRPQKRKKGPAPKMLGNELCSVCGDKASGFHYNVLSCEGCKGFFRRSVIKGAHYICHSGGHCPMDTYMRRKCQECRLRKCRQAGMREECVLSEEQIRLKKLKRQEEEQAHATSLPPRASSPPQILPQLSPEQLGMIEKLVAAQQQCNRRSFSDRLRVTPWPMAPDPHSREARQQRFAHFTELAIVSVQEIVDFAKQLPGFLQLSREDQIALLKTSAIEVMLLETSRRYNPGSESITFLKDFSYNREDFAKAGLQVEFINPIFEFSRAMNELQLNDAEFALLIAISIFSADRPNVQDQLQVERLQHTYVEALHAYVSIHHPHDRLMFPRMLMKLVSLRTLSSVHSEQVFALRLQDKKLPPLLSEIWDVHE
How it was run: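 Transient HepG2 transfectants, 24 h dosing, RT-PCR/CE mRNA reporter quantitation; gain-of-signal vs DMSO.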

[3] = target: Oxysterols receptor LXR-beta (Homo sapiens) (UniProt P55055); assay: ATG_LXRb_TRANS: Attagene TRANS-FACTORIAL HepG2 Assay for human Liver X Receptor beta (LXRb) (AID 2282981; active = hit-call score of the fitted dose curve at least 0.9, where 1 is the maximum); details: HepG2 Attagene TRANS GAL4-LXRb reporter, mRNA
Sequence of Oxysterols receptor LXR-beta (Homo sapiens) (P55055 whole entry, looked up, the tested form may be a part): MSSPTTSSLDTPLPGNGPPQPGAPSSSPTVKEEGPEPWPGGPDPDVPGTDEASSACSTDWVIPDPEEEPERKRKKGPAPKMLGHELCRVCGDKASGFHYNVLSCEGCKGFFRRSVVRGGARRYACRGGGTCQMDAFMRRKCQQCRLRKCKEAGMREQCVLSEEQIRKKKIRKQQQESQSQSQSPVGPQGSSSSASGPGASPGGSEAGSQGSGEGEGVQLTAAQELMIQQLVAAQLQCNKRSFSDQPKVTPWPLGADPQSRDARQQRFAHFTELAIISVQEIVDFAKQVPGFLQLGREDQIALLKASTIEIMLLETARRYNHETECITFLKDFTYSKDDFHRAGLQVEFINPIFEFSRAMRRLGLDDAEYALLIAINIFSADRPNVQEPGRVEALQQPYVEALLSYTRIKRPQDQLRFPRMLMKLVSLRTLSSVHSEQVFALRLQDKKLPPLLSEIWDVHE
How it was run: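 In this TRANS format, exogenous chimeric NR-Gal4 protein activity, not endogenous factors, drives reporter expression in transfected human HepG2 cells. Exposure lasted 24 h; reporter mRNA was read by fluorescent capillary electrophoresis.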

[4] = ATG_M_06_TRANS: Attagene TRANS-FACTORIAL HepG2 Assay for M06 Transcription Factor (Internal Marker) (AID 2282983; active = hit-call score of the fitted dose curve at least 0.9, where 1 is the maximum); details: HepG2 Attagene TRANS M06 internal marker reporter
How it was run: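 Measured by capillary electrophoresis of fluorescently labelled RT-PCR products, this endpoint reflects reporter mRNA in HepG2 cells harbouring exogenous NR-GAL4 reporter constructs after 24 h exposure, with DMSO as baseline.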

[5] = ATG_M_32_TRANS: Attagene TRANS-FACTORIAL HepG2 Assay for M32 Transcription Factor (Internal Marker) (AID 2282984; active = hit-call score of the fitted dose curve at least 0.9, where 1 is the maximum;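 also: transcript level of a background control reporter unit measured by RT-PCR and capillary electrophoresis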); details: HepG2 Attagene TRANS M32 internal marker reporter
How it was run: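 Human hepatoma HepG2, transient MRTU transfection, 24 h treatment. RNA → RT-PCR → fluorescent primer extension → HpaI digest (2 h, 37 C) → CE. Positive-direction fit vs DMSO.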

[6] = target: Nuclear respiratory factor 1 (Homo sapiens) (UniProt Q16656); assay: ATG_NRF1_CIS: Attagene CIS-FACTORIAL HepG2 Assay for human Nuclear Respiratory Factor 1 (NRF1) Orphan Gene (AID 2282987); details: HepG2 NRF1 cis-element reporter, Attagene multiplex; actives raise or lower the signal
Sequence of Nuclear respiratory factor 1 (Homo sapiens) (Q16656 whole entry, looked up): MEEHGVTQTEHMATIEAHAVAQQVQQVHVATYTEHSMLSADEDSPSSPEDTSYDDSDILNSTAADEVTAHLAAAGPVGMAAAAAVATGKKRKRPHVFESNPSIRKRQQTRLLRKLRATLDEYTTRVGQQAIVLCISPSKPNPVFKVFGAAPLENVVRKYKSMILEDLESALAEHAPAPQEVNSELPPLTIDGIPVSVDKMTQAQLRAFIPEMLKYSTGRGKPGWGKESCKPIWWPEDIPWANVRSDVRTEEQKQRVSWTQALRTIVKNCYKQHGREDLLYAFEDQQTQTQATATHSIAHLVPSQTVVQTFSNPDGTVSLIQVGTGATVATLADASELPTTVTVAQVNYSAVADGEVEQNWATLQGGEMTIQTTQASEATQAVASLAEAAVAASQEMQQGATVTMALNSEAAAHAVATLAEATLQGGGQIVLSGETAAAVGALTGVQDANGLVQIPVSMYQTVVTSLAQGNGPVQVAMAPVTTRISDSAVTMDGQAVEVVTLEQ
How it was run: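 Human hepatoma HepG2 cells carrying transfected promoter-regulated reporter units were incubated with test chemicals for 24 h. Reporter transcripts were measured by RT-PCR plus capillary electrophoresis, and endpoints derived by bidirectional fitting with DMSO as baseline.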

[7] = target: Myc proto-oncogene protein (Homo sapiens) (UniProt P01106); assay: ATG_Myc_CIS: Attagene CIS-FACTORIAL HepG2 Assay for human Myelocytomatosis (Myc) Proto-Oncogene Transcription Factor (AID 2282990); details: HepG2, Attagene cis-reporter transcription factor activity; actives raise or lower the signal
Sequence of Myc proto-oncogene protein (Homo sapiens) (P01106 whole entry, looked up): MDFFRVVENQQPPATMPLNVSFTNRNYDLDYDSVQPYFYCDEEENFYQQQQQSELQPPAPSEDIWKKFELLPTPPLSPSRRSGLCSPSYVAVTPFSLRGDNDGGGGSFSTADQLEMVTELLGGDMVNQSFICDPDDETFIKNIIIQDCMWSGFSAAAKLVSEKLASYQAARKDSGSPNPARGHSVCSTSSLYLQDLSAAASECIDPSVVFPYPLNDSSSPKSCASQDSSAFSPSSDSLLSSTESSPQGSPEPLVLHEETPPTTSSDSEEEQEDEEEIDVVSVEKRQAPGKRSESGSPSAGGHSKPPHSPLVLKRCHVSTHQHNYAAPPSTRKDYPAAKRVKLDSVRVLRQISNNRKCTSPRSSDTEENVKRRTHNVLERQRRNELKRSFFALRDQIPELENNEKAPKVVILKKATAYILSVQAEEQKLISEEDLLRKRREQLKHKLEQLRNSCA
How it was run: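 DMSO-normalised, bidirectionally fitted reporter mRNA signal. HepG2 cells transfected with cis reporter constructs, treated 24 h; transcripts detected by RT-PCR, 6-FAM primer extension and CE.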

[8] = ATG_NF_kB_CIS: Attagene CIS-FACTORIAL HepG2 Assay for human Nuclear Factor Kappa B (NF-kB) (AID 2282991); details: HepG2 Attagene cis-factorial NF-kB reporter mRNA; actives raise or lower the signal
How it was run: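 Multiplexed cis-reporter assay in transiently transfected HepG2. 24 h treatment; RNA isolated, RT-PCR, labelled fragments resolved by CE. DMSO baseline.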

[9] = ATG_NRF2_ARE_CIS: Attagene CIS-FACTORIAL HepG2 Assay for human Nuclear Factor Erythroid 2 Related Factor 2 (NFR2) response to Antioxidant Response Elements (ARE) (AID 2282992); details: HepG2 Attagene ARE/NRF2 reporter, transcription factor activity; actives raise or lower the signal
How it was run: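 Transient MRTU transfection of HepG2; 24 h compound exposure; TriZol RNA, RT with oligo(dT), PCR, 6-FAM primer extension, HpaI cut, CE. Bidirectional fit vs DMSO.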

[10] = ATG_Oct_MLP_CIS: Attagene CIS-FACTORIAL HepG2 Assay for human Octamer-Binding Transcription Factor (Oct) (AID 2282993); details: HepG2 Attagene cis-factorial Oct reporter, mRNA; actives raise or lower the signal
How it was run: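 Cells of the HepG2 line express promoter-controlled reporter sequences whose mRNA levels, after 24 h treatment, are measured by RT-PCR and capillary electrophoresis. Increases and decreases are scored relative to DMSO.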

[11] = target: Cellular tumor antigen p53 (Homo sapiens) (UniProt P04637); assay: ATG_p53_CIS: Attagene CIS-FACTORIAL HepG2 Assay for human p53 Transcription Factor (AID 2282994); details: HepG2 p53 cis-element reporter, Attagene mRNA; actives raise or lower the signal
Sequence of Cellular tumor antigen p53 (Homo sapiens) (P04637 whole entry, looked up): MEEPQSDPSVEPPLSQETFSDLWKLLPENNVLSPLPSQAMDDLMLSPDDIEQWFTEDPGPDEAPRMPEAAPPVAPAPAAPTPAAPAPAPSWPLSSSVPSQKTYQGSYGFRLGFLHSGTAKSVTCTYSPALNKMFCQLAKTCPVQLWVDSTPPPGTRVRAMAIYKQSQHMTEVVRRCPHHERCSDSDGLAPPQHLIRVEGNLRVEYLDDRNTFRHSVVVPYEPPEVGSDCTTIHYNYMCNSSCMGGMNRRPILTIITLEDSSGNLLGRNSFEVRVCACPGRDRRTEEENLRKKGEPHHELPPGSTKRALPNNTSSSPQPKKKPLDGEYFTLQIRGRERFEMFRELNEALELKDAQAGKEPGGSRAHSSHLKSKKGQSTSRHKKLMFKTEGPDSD
How it was run: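 HepG2, transient MRTU transfection (cis promoter elements, endogenous TFs); 24 h dosing; RNA isolation, RT-PCR, 6-FAM primer extension, HpaI digest, CE fluorescence; bidirectional fit vs DMSO.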

[12] = BSK_3C_TissueFactor: BioMAP Diversity Plus: 3C Assay for Tissue Factor Biomarker Activity (AID 2282997); details: BioMAP 3C HUVEC, tissue factor biomarker readout; actives raise or lower the signal
How it was run: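 Values derive from bidirectional curve fitting against DMSO of Tissue Factor ELISA signals, taken 24 h after dosing primary human umbilical vein endothelial cells.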

[13] = BSK_3C_uPAR: BioMAP Diversity Plus: 3C Assay for Urokinase-type plasminogen activator receptor (uPAR) Biomarker Activity (AID 2282998); details: BioMAP 3C HUVEC, uPAR biomarker ELISA; actives raise or lower the signal
How it was run: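 Endothelial primary cells of human umbilical vein origin received test chemical; 24 h later uPAR was assayed by ELISA. Fitting was bidirectional, DMSO as negative control.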

[14] = BSK_3C_VCAM1: BioMAP Diversity Plus: 3C Assay for Vascular cell adhesion molecule 1 (VCAM1) Biomarker Activity (AID 2282999); details: BioMAP 3C HUVEC, VCAM1 ELISA, cytokine-stimulated; actives raise or lower the signal
How it was run: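 Human umbilical vein endothelial cells were dosed with compound for 24 h, after which cell-surface VCAM-1 was quantified by ELISA. Bidirectional curve fitting used DMSO as negative control and activity baseline.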

[15] = BSK_4H_Eotaxin3: BioMAP Diversity Plus: 4H Assay for Eotaxin 3 Biomarker Activity (AID 2283000); details: primary human endothelial cells (HUVEC); actives raise or lower the signal;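 also: CCL26 protein level quantified by ELISA in parallel with SRB cytotoxicity check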
How it was run: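 Endothelial primary cells (human umbilical vein) exposed to compound for 24 h. ELISA detection of Eotaxin-3.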

[16] = target: Hepatocyte nuclear factor 4-alpha (Homo sapiens) (UniProt P41235); assay: ATG_HNF4a_TRANS: Attagene TRANS-FACTORIAL HepG2 Assay for human Hepatocyte Nuclear Factor 4 alpha (HNF4a) (AID 2282982; active = hit-call score of the fitted dose curve at least 0.9, where 1 is the maximum); details: HepG2 HNF4a transactivation reporter, mRNA readout
How it was run: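 Cells used were human HepG2, transiently carrying GAL4-UAS reporter units read out against exogenous NR-GAL4 chimeras. Reporter transcript levels after 24 h dosing were quantified by fluorescent RT-PCR and capillary electrophoresis.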

[17] = target: Nuclear receptor subfamily 4 group A member 2 (Homo sapiens) (UniProt P43354); assay: ATG_NURR1_TRANS: Attagene TRANS-FACTORIAL HepG2 Assay for human Nuclear Receptor Related Protein 1 (NURR1) (AID 2282985; active = hit-call score of the fitted dose curve at least 0.9, where 1 is the maximum); details: HepG2 Attagene TRANS reporter, mRNA readout
Sequence of Nuclear receptor subfamily 4 group A member 2 (Homo sapiens) (P43354 whole entry, looked up): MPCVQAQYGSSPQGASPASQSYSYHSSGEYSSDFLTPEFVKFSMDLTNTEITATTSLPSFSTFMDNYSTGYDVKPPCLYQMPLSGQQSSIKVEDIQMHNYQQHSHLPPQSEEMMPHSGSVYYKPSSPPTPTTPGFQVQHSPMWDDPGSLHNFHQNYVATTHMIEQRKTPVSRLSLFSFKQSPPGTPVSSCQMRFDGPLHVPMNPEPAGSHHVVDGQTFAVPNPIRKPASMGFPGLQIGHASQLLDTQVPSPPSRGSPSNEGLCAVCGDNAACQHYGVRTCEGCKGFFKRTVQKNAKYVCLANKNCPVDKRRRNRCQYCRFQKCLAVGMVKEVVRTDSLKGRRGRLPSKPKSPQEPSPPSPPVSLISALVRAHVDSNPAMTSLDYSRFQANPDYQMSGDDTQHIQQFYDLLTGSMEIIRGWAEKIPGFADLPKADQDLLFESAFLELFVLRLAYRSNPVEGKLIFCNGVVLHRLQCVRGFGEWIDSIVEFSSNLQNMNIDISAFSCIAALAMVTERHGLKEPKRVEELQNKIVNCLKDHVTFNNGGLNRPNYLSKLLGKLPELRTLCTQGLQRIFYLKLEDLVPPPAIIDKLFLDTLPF
How it was run: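 After 24 h chemical dosing, total RNA from transiently transfected HepG2 cells was reverse-transcribed and reporter cDNA PCR-amplified, FAM-labelled and analysed by capillary electrophoresis. Activity fitted in positive direction, DMSO as negative control.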

[18] = target: Transcriptional activator Myb (Homo sapiens) (UniProt P10242); assay: ATG_Myb_CIS: Attagene CIS-FACTORIAL HepG2 Assay for human Myeloblastosis (Myb) Proto-Oncogene Transcription Factor (AID 2282986); details: HepG2 Attagene CIS-FACTORIAL Myb reporter transcription; actives raise or lower the signal
Sequence of Transcriptional activator Myb (Homo sapiens) (P10242 whole entry, looked up): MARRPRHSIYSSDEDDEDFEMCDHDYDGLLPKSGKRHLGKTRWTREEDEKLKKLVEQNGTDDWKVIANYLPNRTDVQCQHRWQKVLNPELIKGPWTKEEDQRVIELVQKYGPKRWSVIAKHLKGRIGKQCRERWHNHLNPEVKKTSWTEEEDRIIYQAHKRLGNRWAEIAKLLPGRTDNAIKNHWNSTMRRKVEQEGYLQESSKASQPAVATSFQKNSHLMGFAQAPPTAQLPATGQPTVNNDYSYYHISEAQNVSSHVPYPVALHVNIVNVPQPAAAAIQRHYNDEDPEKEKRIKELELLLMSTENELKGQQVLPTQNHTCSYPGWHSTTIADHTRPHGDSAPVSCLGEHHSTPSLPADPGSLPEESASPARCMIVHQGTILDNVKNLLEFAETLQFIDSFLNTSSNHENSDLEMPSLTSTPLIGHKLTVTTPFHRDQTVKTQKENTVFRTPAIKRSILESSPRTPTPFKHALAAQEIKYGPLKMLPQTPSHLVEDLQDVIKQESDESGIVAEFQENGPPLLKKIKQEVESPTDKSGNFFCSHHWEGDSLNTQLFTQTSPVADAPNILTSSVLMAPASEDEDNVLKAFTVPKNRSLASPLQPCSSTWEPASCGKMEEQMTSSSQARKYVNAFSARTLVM
How it was run: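 Endogenous transcription factor activity at a Myb-responsive cis element is reported in human liver HepG2 cells after 24 h chemical treatment. Reporter mRNA is detected by RT-PCR and capillary electrophoresis fluorescence, with DMSO as baseline.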

[19] = ATG_NFI_CIS: Attagene CIS-FACTORIAL HepG2 Assay for human Nuclear Factor I (NFI) (AID 2282989); details: HepG2 cis-regulatory reporter, NFI response element transcription; actives raise or lower the signal
How it was run: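 After transient transfection of HepG2 with cis-promoter reporter constructs and 24 h dosing, RNA is reverse-transcribed, amplified, 6-FAM end-labelled and HpaI-digested before capillary analysis. Bidirectional curve fitting against DMSO.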

[20] = target: Glucocorticoid receptor (Homo sapiens) (UniProt P04150); assay: ATG_GR_TRANS: Attagene TRANS-FACTORIAL HepG2 Assay for human Glucocorticoid Receptor (GR) (AID 2282978; active = hit-call score of the fitted dose curve at least 0.9, where 1 is the maximum;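 also: activators score as hits since higher reporter transcript over DMSO is fitted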); details: HepG2 Attagene TRANS GR reporter, mRNA transcription
Sequence of Glucocorticoid receptor (Homo sapiens) (P04150 whole entry, looked up): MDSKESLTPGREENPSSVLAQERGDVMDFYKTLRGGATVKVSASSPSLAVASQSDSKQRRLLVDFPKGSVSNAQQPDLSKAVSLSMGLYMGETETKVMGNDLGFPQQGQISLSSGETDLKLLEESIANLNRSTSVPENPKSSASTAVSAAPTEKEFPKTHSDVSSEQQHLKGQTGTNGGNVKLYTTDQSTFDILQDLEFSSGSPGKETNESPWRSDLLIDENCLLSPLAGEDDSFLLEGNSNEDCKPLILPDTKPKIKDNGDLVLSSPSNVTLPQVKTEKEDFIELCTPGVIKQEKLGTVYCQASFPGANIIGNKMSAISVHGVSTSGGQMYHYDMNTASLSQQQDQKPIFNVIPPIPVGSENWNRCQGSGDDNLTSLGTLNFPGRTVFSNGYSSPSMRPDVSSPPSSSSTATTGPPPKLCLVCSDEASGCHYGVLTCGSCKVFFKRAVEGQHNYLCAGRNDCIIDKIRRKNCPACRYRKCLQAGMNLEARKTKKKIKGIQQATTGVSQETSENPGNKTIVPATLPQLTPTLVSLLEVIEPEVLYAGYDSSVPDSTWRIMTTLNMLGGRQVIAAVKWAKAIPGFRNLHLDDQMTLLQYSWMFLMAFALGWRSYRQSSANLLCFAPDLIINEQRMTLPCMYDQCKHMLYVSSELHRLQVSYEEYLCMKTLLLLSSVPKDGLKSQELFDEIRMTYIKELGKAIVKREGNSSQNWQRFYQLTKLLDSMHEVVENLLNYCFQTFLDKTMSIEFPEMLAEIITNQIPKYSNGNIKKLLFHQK
How it was run: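 Multiplexed TRANS reporter system, HepG2; 24 h exposure; RNA → oligo(dT) RT → reporter-specific PCR → 6-FAM primer extension → HpaI cut → CE fluorescence. Gain-of-signal vs DMSO.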

Measured: AC50

O=C=NCCCCCCN=C=O
not listed: [16] | [17] | [18] | [19] | [20]
inactive: all other assays above

CCN(Cc1cccc(S(=O)(=O)O)c1)c1ccc(C(=C2C=CC(=[N+](CC)Cc3cccc(S(=O)(=O)O)c3)C=C2)c2ccccc2S(=O)(=O)[O-])cc1
not listed: [1] | [2] | [3] | [5] | [20]
inactive: all other assays above

Cc1ccc(C(C)C)cc1
not listed: [1] | [5] | [8] | [16] | [18] | [19] | [20]
inactive: all other assays above

CCO[Si](CCCNC(N)=O)(OCC)OCC
not listed: [1] | [2] | [3] | [8] | [10] | [16] | [19]
inactive: all other assays above
